# Source: PubChem
# RORg inh: ROR gamma (mouse) transcription inhibition; P51450; Drosophila S2 Gal4-RORgamma UAS-luciferase reporter, 20 h; Potency, µM (series often up to 53.6 µM), inactives show at the top dose activity change, negative = inhibition, hits mostly inhibitors; 5.4% of 310,000 active; AID 2551; note: % is set by controls: 0 for no effect and ±100 for the full control effect; nearly all actives have a fitted effect of over 60% in size
# Target sequence (P51450 whole entry, looked up, the tested form may be a part): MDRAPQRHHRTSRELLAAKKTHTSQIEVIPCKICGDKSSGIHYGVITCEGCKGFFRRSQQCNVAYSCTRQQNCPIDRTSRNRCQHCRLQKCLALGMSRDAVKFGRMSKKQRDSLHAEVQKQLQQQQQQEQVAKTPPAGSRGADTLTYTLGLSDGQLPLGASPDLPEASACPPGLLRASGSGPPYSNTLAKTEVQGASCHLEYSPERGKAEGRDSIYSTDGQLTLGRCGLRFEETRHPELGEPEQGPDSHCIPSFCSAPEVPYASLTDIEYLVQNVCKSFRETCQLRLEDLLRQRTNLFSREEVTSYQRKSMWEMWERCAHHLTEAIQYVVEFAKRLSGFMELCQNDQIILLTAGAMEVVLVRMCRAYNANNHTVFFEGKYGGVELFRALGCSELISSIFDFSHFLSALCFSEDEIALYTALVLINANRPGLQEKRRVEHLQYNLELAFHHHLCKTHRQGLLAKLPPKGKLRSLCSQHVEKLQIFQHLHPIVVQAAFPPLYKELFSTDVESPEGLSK
#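 Using a luciferase readout, inhibitors were identified by reduced reporter activity in Drosophila cells coexpressing a copper-inducible Gal4–ROR gamma fusion and UAS-driven Photinus luciferase, incubated 20 hr after 700 uM copper sulfate.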
# uPA surface inh: inhibitors of cell surface uPA generation | cell surface uPA generation assay, qHTS | Potency, µM (highest dose often 38.3 µM), for the others: at the top dose activity change, negative = inhibition, most hits filed as inhibitors | 0.31% of 330,000 active; active = well fitted inhibition curve with a large enough effect; inconclusive = small, poorly fitted or top-dose-only effect; inactive = no such curve, though single readings can be large or run the other way; tested in mouse RAW 264.7 cells; note: % is set by controls: 0 for no effect and ±100 for the full control effect; nearly all actives have a fitted effect of over 55% in size
# Mito fusion act: inhibitors of mitochondrial division or activators of mitochondrial fusion. S. cerevisiae fusion-defective mutant growth rescue, CellTiterGlo 48 h. 0.23% of 320,000 active. Potency, µM (highest dose often 46.1 µM), without a hit: at the top dose growth rescue (activation), hits mostly activators. AID 485298; note: % of control where 0% means no effect; nearly all actives have a fitted effect of over 45% in size
#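 Growth-rescue viability read-out: after 48 h at the non-permissive 37C in glycerol/ethanol YPEG, yeast mitochondrial fusion mutants are measured by CellTiterGlo luminescence; compounds (23 nl pinned per well) restoring growth score as division inhibitors or fusion activators.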
# Chronic BCR inh: inhibitors of chronic active B-cell receptor signaling; ABC-DLBCL IkBa-CBG/CBR reporter, luminescence ratio, 4 h; Potency, µM (titrated, usually from 46.1 µM), for inactives: top-dose activity change, negative = inhibition, most hits filed as inhibitors; 0.05% of 340,000 active; AID 493014; active = well fitted inhibition curve with a large enough effect in the signal ratio, with a control signal flat, not every such curve was filed as active; inconclusive = small, poorly fitted or top-dose-only effect, or effect the other way, or a change in a side signal; the % refers to the signal ratio;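 note: plate controls were basal doxycycline-induced cells for no effect and cells given 10 µM MG132 for full effect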
#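 Concentration-response series (up to 46 uM) were applied to TMD8 dual-reporter cells for 4 h at 37C with doxycycline. Green/red ratio, after filter-overlap correction, defined %Activity; red signal alone was normalised to basal cells and zero luminescence.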
# Integrin act MD: activators of alpha7 integrin expression for muscular dystrophy; alpha7betagal myoblasts, beta-gal FDG fluorescence, 48 h; Potency, µM (highest dose often 38.3 µM), without a hit: at the highest dose activation, most hits filed as activators; 0.064% of 350,000 active;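 note: 100% = response of the positive control SU9516; nearly all actives have a fitted effect of over 60% in size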
#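 Alpha7betagal+/- myoblasts (passage 13) were plated 16-24 hr, then exposed to compounds (1:260 dilution of DMSO stock) for 48 hours at 37C. After MPER lysis, β-galactosidase reporter activity was read as FDG fluorescence (ex 480/em 540) after 30 minutes.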
# VP16 counter: counter-screen for ROR gamma inhibitors: Gal4-VP16 reporter | 3.5% of 310,000 active | AID 2546 | Potency, µM (top dose mostly 53.6 µM), for inactives: top-dose activity, negative = inhibition, most hits filed as inhibitors | Drosophila S2 Gal4-VP16 UAS-luciferase, luminescence, 20 h;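 note: Gal4-VP16 expression switched on by copper sulfate through the metallothionein promoter; % is set by controls: 0 for no effect and ±100 for the full control effect; nearly all actives have a fitted effect of over 50% in size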
# * = called active by the depositor; ? = inconclusive; / = no result shown. An excerpt weighted towards active compounds, which were near 5.5% of everything screened. Unless noted, calls come from the whole dose curve; as a rule, active = well fitted curve in the direction sought with a large enough effect; inconclusive = small, poorly fitted or top-dose-only effect, or another doubt; inactive = no such curve, though single readings can be large; an effect the other way counts as inactive or inconclusive. Potency is the fitted concentration of half-maximal effect.
SMILES,RORg inh,uPA surface inh,Mito fusion act,Chronic BCR inh,Integrin act MD,VP16 counter
Cc1cccc(N2CCN(CC(=O)Nc3nccs3)CC2)c1C,10µM*,1.6%,6.7%,-20.3%,3.9%,-12.2%
CCc1nc2ccccc2c(C(=O)Oc2cccc3cccnc23)c1C,-16.2%,-7.9%,-0.5%,?,0.0%,4.3%
Cc1cccc(C(=O)NNC(=O)c2c(-c3ccccc3Cl)noc2C)c1O,10µM*,1.5%,8.0%,4.1%,0.0%,-25.7%
C(=N\N1CCN(C2c3ccccc3-c3ccccc32)CC1)/c1cccnc1,-28.4%,3.0%,-0.2%,9.1%,16.5%,?
Cc1cccc(NC(=S)N2CCCCC2c2cccnc2)c1C (stereo not given),-28.3%,-1.7%,-4.3%,5.1%,-5.6%,7.7%
CCOC(=O)C1=C(c2ccccc2)c2cc(OC)ccc2OC1C(=O)OCC (stereo not given),-16.1%,/,/,/,/,-4.0%
CCN(CC)S(=O)(=O)c1ccc(OC)c(NC(=O)c2cc(C)on2)c1,6.1%,-1.4%,1.6%,-2.4%,7.2%,2.5%
COc1ccc(CNc2nc3ccccc3n2CCN2CCCCC2)c(OC)c1,12.6µM*,-6.0%,-1.4%,?,0.0%,-22.3%
COc1ccccc1NC(=S)NCCSc1ccc(Cl)cc1,17.8µM*,-3.4%,21.1%,?,5.7%,?
CC1CCCN(S(=O)(=O)c2ccc(C(=O)Nc3nnc(-c4ccccc4Cl)o3)cc2)C1 (stereo not given),0.1µM*,-1.6%,20.8%,7.5%,0.5%,0.159µM*
Cc1ccc(NC(=S)NCC2CCCO2)c(OC(F)F)c1 (stereo not given),11.2µM*,8.7%,-6.8%,5.1%,-16.5%,?
CC(C)C[C@@H](CC(=O)N[C@H](CC(=O)N[C@@H]1CCNC[C@H]1C(=O)N[C@H](CC(=O)N[C@@H](CCC(=O)O)CC(=O)O)Cc1c[nH]c2ccccc12)C(C)C)NC(=O)[C@@H]1CNCC[C@H]1N,11.3%,/,/,/,/,3.0%
CC(C)=CCC/C(C)=C/C=O,-26.1%,/,/,/,/,11.3%
Cc1cccc(OCC(=O)Nc2cc(NC(=O)COc3cccc(C)c3C)cc(C(=O)O)c2)c1C,/,9.6%,-0.7%,?,0.0%,/
CC1CCN(C(=O)c2[nH]cnc2C(=O)N[C@@H](Cc2ccccc2)C(=O)OC(C)(C)C)CC1,?,-4.2%,1.1%,0.8%,0.4%,20µM*
O=c1c(-c2ccc(O)cc2)coc2cc(OC3OC(CO)C(O)C(O)C3O)cc(O)c12 (stereo not given),-11.0%,4.47µM*,2.4%,?,10.6%,-2.4%
CC1(C)CC2CC(C)(CN2S(=O)(=O)c2ccc(C(=O)Nc3cccc(S(=O)(=O)N4CCOCC4)c3)cc2)C1 (stereo not given),?,-6.0%,-0.7%,3.6%,1.2%,0.501µM*
NS(=O)(=O)c1ccc(NC(=S)NCc2ccc(Cl)cc2)cc1,44.4%,5.7%,0.0%,?,-6.4%,-12.7%
CC(=O)Nc1ccc(SCC(Cc2ccccc2)N2CCN(CCc3ccccc3)CCC2=O)cc1 (stereo not given),?,/,/,/,/,4.5%
COc1cc(C(=O)NCc2ncccc2C)ccc1OC1CCN(C(C)=O)CC1,-13.8%,-39.1%,0.5%,-4.1%,-8.0%,-8.1%
COc1ccccc1Nc1cc2cc(Br)ccc2c(=O)[nH]1,/,3.16µM*,/,/,-9.8%,/
O=C(Oc1c(CN2CCOCC2)cc(Cl)c2cccnc12)c1ccccc1F,1.12µM*,-3.8%,2.8%,3.55µM*,0.0%,2.24µM*
COc1cccc([C@@H]2Oc3ccc(OC)cc3C(=O)[C@H]2OC(=O)NS(=O)(=O)c2ccc(F)cc2)c1,-40.1%,/,/,/,/,6.7%
CC1CCCC(C)N1NC(=S)Nc1ccc(OC(F)F)cc1 (stereo not given),3.16µM*,-4.7%,-4.0%,?,19.5%,6.31µM*
Cn1c2ccccc2c(=O)c2ccc(C#CC3(N)CCCCC3)cc21,-36.5%,?,-4.8%,?,-2.4%,-11.5%
SMILES,RORg inh,uPA surface inh,Mito fusion act,Chronic BCR inh,Integrin act MD,VP16 counter
Clc1ccc(Cn2c(/C=C/c3ccco3)nc3ccccc32)cc1,?,-14.5%,?,?,0.0%,?
O=C(c1ccc2c(c1)N(Cc1cccc(Cl)c1)C(=O)c1ccccc1S2(=O)=O)N1CCN(c2ccccn2)CC1,-16.3%,-20.4%,4.2%,18.5%,11.3%,-7.5%
C/C(=N/Nc1nc(C)c(C)s1)c1cccc([N+](=O)[O-])c1,11.2µM*,-2.1%,-14.7%,?,22.9%,?
O=C(CCl)Nc1ccc(-c2ccccc2)cc1,25.1µM*,?,7.8%,?,-84.2%,?
COc1cc(NC(=O)c2ccc(C)cc2C)ccc1NC(=O)c1cccs1,21.0%,1.8%,-0.4%,-4.7%,16.9%,-9.7%
COc1cc(C(=O)O[C@H]2C/C(C)=C/CC/C(C)=C/[C@@H](O)C2C(C)C)ccc1O (stereo not given in full),6.9%,/,/,/,/,-22.1%
COc1ccc(C2CCCN2C(=S)Nc2cccc(C)c2C)cc1OC (stereo not given),?,-8.6%,1.1%,-8.4%,-16.0%,?
CCOC(=O)c1c(-c2ccc(C)o2)csc1NC(=O)CN(C)CC(=O)Nc1ccc(C)cc1,12.6µM*,2.8%,-1.3%,-4.4%,-19.4%,?
Clc1cccc(-c2sc(Nc3ccccc3)n[n+]2-c2ccccc2)c1Cl,14.1µM*,1.3%,-4.0%,?,-13.3%,?
CCOC(=O)c1sc(N/N=C/c2ccc(N(C)C)cc2)nc1C,?,6.3%,-4.2%,4.7%,0.0%,11.2µM*
COc1ccccc1/C(O)=C(\C#N)c1nc2ccccc2[nH]1,1.41µM*,-3.1%,15.9%,8.6%,1.1%,-7.0%
CCOCC(=O)Nc1cc(C(F)(F)F)ccc1Oc1cccc(Br)c1,25.3%,13.3%,3.9%,?,2.6%,13.3%
Cc1ccc(Cl)cc1N1CCN(C(=O)CNC(=O)c2ccc(Br)o2)CC1,/,-1.3%,15.8µM*,?,16.8%,/
O=C(NN=C1CCCC1)c1sc2ccccc2c1Cl,11.2µM*,2.7%,4.5%,?,11.1%,?
COCC(=O)N/N=C\c1cccc(OC)c1OC/C=C/c1ccccc1,12.6µM*,-2.5%,8.0%,-0.6%,-24.3%,?
O=C(c1ccc2c(=O)n3c(nc2c1)CCC3)N1CCCSC1=Nc1ccccc1,/,22.1%,-4.4%,0.1%,-4.6%,/
Cc1ccc(SCc2nnc(NC(=O)c3ccccc3)s2)cc1,-5.2%,4.4%,3.9%,8.7%,44.6%,10.8%
CC1O[C@@H]2O[C@](O[C@H](C)CC[C@@H](C)O)(c3ccccc3)O[C@@H]2C[C@H]1O (stereo not given in full),/,8.6%,4.1%,-6.5%,-4.3%,/
CCOC(=O)c1cccc(NC(=O)Nc2ccc(OCC)cc2)c1,-41.8%,?,-0.2%,?,-5.3%,-21.6%
CC(=O)Nc1ccc(NC(=O)C(NS(=O)(=O)c2cccc3nsnc23)C(C)C)cc1 (stereo not given),-6.2%,-1.0%,0.6%,3.7%,3.4%,-0.4%
CCn1c(=NC(=O)CCS(=O)(=O)c2ccccc2)sc2cccc(OC)c21,-10.7%,-20.7%,5.2%,5.3%,-37.4%,15.8µM*
CCNC(=S)NNc1nc(N2CCCCC2)nc(N2CCOCC2)n1,14.1µM*,-4.2%,3.3%,-27.3%,24.2%,?
